The results in this text go back to PubChem BioAssay (Tox21).

A number with no mark means an inactive call. Records with an inconclusive call do not appear. Activity calls are given as the source filed them. Calls come from the whole dose curve; as a rule, active = well fitted curve in the direction sought with a large enough effect in the repeat runs; inconclusive = weak or mixed curves; inactive = no such curve, though single readings can be large; an effect the other way counts as inactive or inconclusive.

A short description of test [1]: Caspase-3/7 induction in HepG2 cells by small molecules, qHTS assay (AID 1346978). Note: nearly all actives have a fitted effect of over 15% in size. The gist of the method: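 Wild-type HepG2 cells (2,000/well) were settled 5 h at 37 C, 5% CO2, then exposed to compounds in DMSO for 17 h. Caspase-3/7 activity was read by luminescence 30 min after adding Caspase-Glo 3/7 reagent at room temperature.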
Background: Quantitative high-throughput screening tests each substance at several concentrations.

Test [2] is described as follows: Caspase-3/7 induction in CHO-K1 cells by small molecules, qHTS cell viability counter screen (AID 1346979). Note: nearly all actives have a fitted effect of over 35% in size. Note: potency is the fitted concentration of half-maximal effect. In a few lines:
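Wild-type CHO-K1 cells (1,500/well) treated with compound after 5 h plating; after 16 h at 37C, viability read as CellTiter-Fluor fluorescence following 1 h reagent incubation, in the same wells as the caspase read.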

Test [3] is described as follows: Caspase-3/7 induction in CHO-K1 cells by small molecules, qHTS assay (AID 1346980). Note: nearly all actives have a fitted effect of over 15% in size. The gist of the method:
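Wild-type cells were seeded at 1,500 per well and settled 5 hr at 37 C, 5% CO2, then exposed to DMSO-dissolved compounds for 17 hr. Caspase-Glo 3/7 reagent was added, and luminescence was read after 30min at room temperature.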

Test [4] can be described thus: Caspase-3/7 induction in HepG2 cells by small molecules, qHTS cell viability counter screen (AID 1346981). Note: nearly all actives have a fitted effect of over 30% in size. Note: potency is the fitted concentration of half-maximal effect. In a few lines: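 Steps: seed 2,000 HepG2 cells per well; incubate 5 hr at 37 C; pin-add compounds in DMSO; incubate 16 hr; add CellTiter-Fluor; after 1 hr at 37 C and 5% CO2, read fluorescence.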
For test [5], the target named is Nuclear receptor subfamily 1 group I member 2 (Homo sapiens) (UniProt O75469). The experiment in a line: Human pregnane X receptor (PXR) small molecule agonists, qHTS assay (AID 1346982). Note: nearly all actives have a fitted effect of over 35% in size. Note: potency is the fitted concentration of half-maximal effect. The gist of the method:
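Agonist mode qHTS: PXR-Luc HepG2 cells plated 5 hr before DMSO-dissolved compounds were pinned in, cultured 24 hr at 37 C, 5% CO2; ONE-Glo luminescence readout.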

In test [6] the target is Nuclear receptor subfamily 1 group I member 2 (Rattus norvegicus) (UniProt Q9R1A7). The experiment in a line: Rat pregnane X receptor (rPXR) activation by small molecules, qHTS assay (AID 1346983). Note: nearly all actives have a fitted effect of over 20% in size. To be noted: rPXR luciferase reporter cells, One-Glo luminescence, 24 h; max activation: active compounds read high. In a few lines: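 Cell-based rPXR luciferase reporter assay, 2,000 cells per well, rested 5hr at 37 C before compound addition in DMSO, then 24 hr at 37 C. One-Glo reagent was added and luminescence read after 30 min at room temperature.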
Sequence of Nuclear receptor subfamily 1 group I member 2 (Rattus norvegicus) (Q9R1A7 whole entry, looked up): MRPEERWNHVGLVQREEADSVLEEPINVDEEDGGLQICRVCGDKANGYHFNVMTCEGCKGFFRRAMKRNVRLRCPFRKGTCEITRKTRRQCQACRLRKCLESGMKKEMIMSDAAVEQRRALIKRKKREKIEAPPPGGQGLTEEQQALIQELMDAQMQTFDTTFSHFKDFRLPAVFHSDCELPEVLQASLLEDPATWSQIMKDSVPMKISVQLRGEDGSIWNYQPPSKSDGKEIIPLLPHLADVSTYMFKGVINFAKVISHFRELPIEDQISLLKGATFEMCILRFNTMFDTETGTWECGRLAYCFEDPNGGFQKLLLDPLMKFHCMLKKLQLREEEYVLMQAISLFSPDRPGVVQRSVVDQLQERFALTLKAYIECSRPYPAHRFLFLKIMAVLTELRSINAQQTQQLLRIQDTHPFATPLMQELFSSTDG

Test [7] has as its target Nuclear receptor subfamily 1 group I member 2 (Homo sapiens) (UniProt O75469). The experiment in a line: CYP3A4 induction through human pregnane X receptor (PXR) by small molecules, qHTS assay (AID 1346984). Note: nearly all actives have a fitted effect of over 40% in size. The gist of the method: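 Steps: seed DPX-2 cells, 5 hr at 37C; pin-transfer compounds; 24 hr at 37C; add Luciferin-IPA (3uM final), 3 hr at 37C; add One-Glo, 30 min RT; read luminescence.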

For test [8] the target is unchanged. Kind of test: Human pregnane X receptor (PXR) activation by small molecules, qHTS assay (AID 1346985). Note: nearly all actives have a fitted effect of over 40% in size. In a few lines:
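DPX-2 cells (HepG2 co-transfected with a PXR response element and a CYP3A4-promoter luciferase construct) were seeded at 2,000 per well, rested 5 hr at 37C, then exposed to DMSO-dissolved compounds for 24 hr. Activation was read as luciferase luminescence.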

The target of test [9] is Cytochrome P450 2C19 (Homo sapiens) (UniProt P33261). The experiment in a line: Cytochrome P450 Family 2 Subfamily C Member 19 (CYP2C19) small molecule antagonists: luciferase reporter qHTS assay (AID 1671197). Note: nearly all actives have a fitted effect of over 65% in size. Note: potency is the fitted concentration of half-maximal effect. The gist of the method: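 Luminescent readout of CYP2C19 activity: luciferin product detected 20 min after adding detection reagent. Before that, compound and enzyme-substrate mix preincubated 10 min at room temperature; NADPH-regenerating system started a 1 h, 37C reaction. Ketoconazole as positive control.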
Sequence of Cytochrome P450 2C19 (Homo sapiens) (P33261 whole entry, looked up): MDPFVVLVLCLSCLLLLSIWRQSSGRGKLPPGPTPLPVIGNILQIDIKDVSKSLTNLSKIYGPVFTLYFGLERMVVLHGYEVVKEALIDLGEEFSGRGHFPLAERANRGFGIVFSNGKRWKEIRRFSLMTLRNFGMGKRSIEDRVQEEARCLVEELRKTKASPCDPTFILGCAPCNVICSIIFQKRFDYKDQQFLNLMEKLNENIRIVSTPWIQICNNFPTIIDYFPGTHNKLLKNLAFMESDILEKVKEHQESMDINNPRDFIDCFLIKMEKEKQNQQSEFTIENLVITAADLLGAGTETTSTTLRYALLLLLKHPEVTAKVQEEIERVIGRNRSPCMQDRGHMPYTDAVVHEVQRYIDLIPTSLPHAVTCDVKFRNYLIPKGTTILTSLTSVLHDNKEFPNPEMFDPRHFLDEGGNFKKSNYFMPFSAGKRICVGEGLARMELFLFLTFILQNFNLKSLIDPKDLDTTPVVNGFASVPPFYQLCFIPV
A general note: Reporter assays use an easily measured gene product as a stand-in for the process of interest.

The target in test [10] is Cytochrome P450 1A2 (Homo sapiens) (UniProt P05177). Kind of test: Cytochrome P450 Family 1 Subfamily A Member 2 (CYP1A2) small molecule antagonists: luciferase reporter qHTS assay (AID 1671199). Note: nearly all actives have a fitted effect of over 50% in size. Note: potency is the fitted concentration of half-maximal effect. The gist of the method:
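Inhibition of CYP1A2 conversion of proluciferin to luciferin, detected by luminescence. Reaction run 1 h at room temperature with NADPH regeneration after brief compound preincubation.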

Test [11] addresses Voltage-gated inwardly rectifying potassium channel KCNH2 (Homo sapiens) (UniProt Q12809). Kind of test: Human Ether-a-go-go-Related Gene (hERG) channel small molecule antagonists: fluorescence cell-based qHTS assay (AID 1671200). Note: nearly all actives have a fitted effect of over 50% in size. Note: potency is the fitted concentration of half-maximal effect. The gist of the method:
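hERG-U2OS cells plated overnight at 37 C, loaded with FluxOR II dye 1 h at RT in dark; after 10 min, thallium stimulus added. Fluorescence (480/540 nm) read kinetically for 2 min at 1 s intervals.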
(hERG is a cardiac potassium channel; its block is linked to QT prolongation.)

Test [12] has as its target Cytochrome P450 2D6 (Homo sapiens) (UniProt P10635). The experiment in a line: Cytochrome P450 Family 2 Subfamily D Member 6 (CYP2D6) small molecule antagonists: luciferase reporter qHTS assay (AID 1671196). Note: nearly all actives have a fitted effect of over 50% in size. Note: potency is the fitted concentration of half-maximal effect. In a few lines: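 P450-Glo format: CYP2D6 converts a proluciferin substrate to luciferin in an NADPH-driven reaction lasting 1 h at room temperature. Light output, proportional to CYP2D6 activity, reflects interference by test chemicals.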

In test [13] the target is Cytochrome P450 2C9 (Homo sapiens) (UniProt P11712). Kind of test: Cytochrome P450 Family 2 Subfamily C Member 9 (CYP2C9) small molecule antagonists: luciferase reporter qHTS assay (AID 1671198). Note: nearly all actives have a fitted effect of over 50% in size. Note: potency is the fitted concentration of half-maximal effect. In a few lines:
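CYP2C9 activity was measured with a P450-Glo proluciferin substrate. Enzyme–substrate mix was held with compound for 10 min at room temperature, then NADPH regeneration solution was added for 1 h at 37C. Luciferin product was read as luminescence.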

Test [14] concerns the target Cytochrome P450 3A4 (Homo sapiens) (UniProt P08684). Kind of test: Cytochrome P450 Family 3 Subfamily A Member 4 (CYP3A4) small molecule antagonists: luciferase reporter qHTS assay (AID 1671201). Note: nearly all actives have a fitted effect of over 50% in size. Note: potency is the fitted concentration of half-maximal effect. In a few lines:
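P450-Glo CYP3A4 luminescent assay: compounds preincubated 10 min at room temperature with enzyme and proluciferin substrate, NADPH regeneration added, 1 h room-temperature reaction, stopped with luciferin detection reagent; luminescence read after 20 min. Ketoconazole positive control.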
% is set by controls: 0 for no effect and ±100 for the full control effect.

Sequence of Cytochrome P450 2C9 (Homo sapiens) (P11712 whole entry, looked up): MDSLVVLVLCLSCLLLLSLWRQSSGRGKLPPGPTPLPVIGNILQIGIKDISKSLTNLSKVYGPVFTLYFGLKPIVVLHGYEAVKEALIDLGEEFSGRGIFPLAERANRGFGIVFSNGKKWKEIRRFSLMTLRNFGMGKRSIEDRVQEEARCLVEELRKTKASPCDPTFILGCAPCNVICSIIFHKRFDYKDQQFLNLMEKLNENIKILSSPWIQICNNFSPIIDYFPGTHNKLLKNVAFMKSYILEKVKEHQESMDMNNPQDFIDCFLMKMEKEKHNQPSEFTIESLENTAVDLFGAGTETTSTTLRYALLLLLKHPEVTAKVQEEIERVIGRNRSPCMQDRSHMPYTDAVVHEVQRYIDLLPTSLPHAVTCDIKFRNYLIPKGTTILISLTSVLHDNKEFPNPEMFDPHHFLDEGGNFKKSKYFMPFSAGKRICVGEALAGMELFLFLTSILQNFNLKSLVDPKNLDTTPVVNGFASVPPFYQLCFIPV
Sequence of Nuclear receptor subfamily 1 group I member 2 (Homo sapiens) (O75469 whole entry, looked up): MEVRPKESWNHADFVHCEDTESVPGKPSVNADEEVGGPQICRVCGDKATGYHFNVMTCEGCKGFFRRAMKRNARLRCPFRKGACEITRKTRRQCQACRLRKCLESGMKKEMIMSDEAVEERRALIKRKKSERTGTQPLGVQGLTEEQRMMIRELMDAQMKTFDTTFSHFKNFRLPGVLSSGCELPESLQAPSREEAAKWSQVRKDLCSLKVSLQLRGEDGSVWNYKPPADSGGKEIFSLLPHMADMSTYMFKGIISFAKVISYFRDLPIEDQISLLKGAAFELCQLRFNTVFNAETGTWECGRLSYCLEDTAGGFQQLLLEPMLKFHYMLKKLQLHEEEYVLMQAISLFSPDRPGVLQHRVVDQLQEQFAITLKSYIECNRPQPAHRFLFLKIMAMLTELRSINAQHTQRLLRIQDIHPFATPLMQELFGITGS
Sequence of Voltage-gated inwardly rectifying potassium channel KCNH2 (Homo sapiens) (Q12809 whole entry, looked up): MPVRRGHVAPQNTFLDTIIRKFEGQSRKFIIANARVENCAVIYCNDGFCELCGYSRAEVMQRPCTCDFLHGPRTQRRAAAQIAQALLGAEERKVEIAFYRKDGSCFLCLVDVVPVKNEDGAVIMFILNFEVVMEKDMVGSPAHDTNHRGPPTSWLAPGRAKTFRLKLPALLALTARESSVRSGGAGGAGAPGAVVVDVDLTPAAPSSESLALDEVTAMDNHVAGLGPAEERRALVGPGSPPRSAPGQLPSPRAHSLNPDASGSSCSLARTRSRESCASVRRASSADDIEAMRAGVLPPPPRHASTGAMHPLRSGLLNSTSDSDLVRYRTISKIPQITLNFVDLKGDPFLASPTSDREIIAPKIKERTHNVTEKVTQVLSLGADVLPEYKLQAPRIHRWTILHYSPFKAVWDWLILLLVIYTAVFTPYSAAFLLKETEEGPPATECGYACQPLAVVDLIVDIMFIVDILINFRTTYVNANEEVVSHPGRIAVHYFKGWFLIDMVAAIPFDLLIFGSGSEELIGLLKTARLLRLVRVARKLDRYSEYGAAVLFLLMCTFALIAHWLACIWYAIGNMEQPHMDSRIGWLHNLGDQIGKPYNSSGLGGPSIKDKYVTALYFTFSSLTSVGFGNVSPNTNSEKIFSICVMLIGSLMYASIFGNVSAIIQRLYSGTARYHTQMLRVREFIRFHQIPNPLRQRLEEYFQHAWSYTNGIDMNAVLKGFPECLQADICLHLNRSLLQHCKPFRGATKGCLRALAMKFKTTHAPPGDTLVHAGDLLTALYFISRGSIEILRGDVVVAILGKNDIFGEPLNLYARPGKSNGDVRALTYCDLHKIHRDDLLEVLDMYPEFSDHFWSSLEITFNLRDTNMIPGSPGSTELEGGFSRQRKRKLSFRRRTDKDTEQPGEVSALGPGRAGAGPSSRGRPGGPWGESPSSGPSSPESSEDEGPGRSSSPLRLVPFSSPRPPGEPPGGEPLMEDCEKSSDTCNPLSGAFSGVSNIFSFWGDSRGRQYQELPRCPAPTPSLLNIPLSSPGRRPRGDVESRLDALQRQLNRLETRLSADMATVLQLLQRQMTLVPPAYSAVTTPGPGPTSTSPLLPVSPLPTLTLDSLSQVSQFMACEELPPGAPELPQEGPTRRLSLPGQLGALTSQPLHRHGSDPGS
Sequence of Cytochrome P450 3A4 (Homo sapiens) (P08684 whole entry, looked up): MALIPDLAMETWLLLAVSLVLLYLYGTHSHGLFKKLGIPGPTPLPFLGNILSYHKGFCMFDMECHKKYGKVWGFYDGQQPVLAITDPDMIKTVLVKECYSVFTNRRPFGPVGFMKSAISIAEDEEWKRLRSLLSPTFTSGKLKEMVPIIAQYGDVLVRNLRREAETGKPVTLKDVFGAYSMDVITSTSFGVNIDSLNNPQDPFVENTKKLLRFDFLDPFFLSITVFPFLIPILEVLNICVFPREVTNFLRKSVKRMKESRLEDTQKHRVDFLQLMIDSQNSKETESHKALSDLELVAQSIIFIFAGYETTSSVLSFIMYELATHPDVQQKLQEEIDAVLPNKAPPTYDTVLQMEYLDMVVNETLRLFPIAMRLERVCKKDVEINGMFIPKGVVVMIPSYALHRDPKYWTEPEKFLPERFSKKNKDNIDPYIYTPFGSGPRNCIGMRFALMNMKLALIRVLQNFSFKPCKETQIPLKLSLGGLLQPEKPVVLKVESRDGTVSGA
Sequence of Cytochrome P450 2D6 (Homo sapiens) (P10635 whole entry, looked up): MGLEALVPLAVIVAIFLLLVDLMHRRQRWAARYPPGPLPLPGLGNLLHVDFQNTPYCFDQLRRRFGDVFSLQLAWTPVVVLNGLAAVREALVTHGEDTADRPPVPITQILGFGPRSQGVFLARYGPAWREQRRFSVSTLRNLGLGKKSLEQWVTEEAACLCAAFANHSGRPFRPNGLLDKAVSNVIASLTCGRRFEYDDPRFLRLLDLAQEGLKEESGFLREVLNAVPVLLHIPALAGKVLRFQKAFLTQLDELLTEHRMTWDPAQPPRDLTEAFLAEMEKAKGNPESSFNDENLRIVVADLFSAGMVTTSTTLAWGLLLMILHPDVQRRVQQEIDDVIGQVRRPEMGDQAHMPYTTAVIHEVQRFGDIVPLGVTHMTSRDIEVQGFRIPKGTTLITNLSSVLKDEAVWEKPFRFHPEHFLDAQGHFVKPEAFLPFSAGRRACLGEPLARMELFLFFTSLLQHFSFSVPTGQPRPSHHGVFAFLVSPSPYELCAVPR
Sequence of Cytochrome P450 1A2 (Homo sapiens) (P05177 whole entry, looked up): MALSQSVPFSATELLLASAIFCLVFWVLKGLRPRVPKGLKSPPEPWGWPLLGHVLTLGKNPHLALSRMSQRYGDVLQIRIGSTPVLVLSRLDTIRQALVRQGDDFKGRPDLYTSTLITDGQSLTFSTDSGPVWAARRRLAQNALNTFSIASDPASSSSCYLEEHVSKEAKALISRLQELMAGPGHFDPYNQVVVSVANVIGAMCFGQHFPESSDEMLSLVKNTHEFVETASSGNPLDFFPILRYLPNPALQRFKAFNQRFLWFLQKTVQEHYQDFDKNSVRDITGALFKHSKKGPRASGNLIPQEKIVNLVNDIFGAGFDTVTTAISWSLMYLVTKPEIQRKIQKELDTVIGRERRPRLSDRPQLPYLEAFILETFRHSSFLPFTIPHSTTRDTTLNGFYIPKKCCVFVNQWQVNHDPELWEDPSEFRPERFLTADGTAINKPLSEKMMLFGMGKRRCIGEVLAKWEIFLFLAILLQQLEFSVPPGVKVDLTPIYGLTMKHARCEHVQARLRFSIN

Consider `CCCCCCCC/C=C\CCCCCCCC(=O)NCc1ccc(O)c(OC)c1`, for which the Potency result in [1], in test [2], in [3], in [4], in test [5] and in test [7] was “inactive” throughout. Moreover, the Potency entry in test [8] and in [11] was “inactive” in each case. The max activation in [6] was -4.67%. Also, the Potency in test [9] and in [10] was 15.5 µM (active) in each case.
`CCCCCCCOC(=O)c1ccccc1C(=O)OCCCCCCC`: the Potency entry in [1], in [2], in [3], in test [4], in [5] and in test [12] was “inactive” in each case. Further, the Potency result in test [11] was “inactive”. Also, the results for the Potency in test [9], in [13] and in test [10] were 39.9 µM (active), 17.8 µM (active) and 15.9 µM (active), respectively.
Regarding `CCOC(=O)CC(C)O` (configuration not stated), the Potency entry in test [1], in test [2], in [3], in test [4], in [5] and in test [12] was “inactive” throughout. For the same compound, the Potency entry in [9], in test [13], in test [10], in test [11] and in test [14] was “inactive” in each case.
As for `Cc1cccc(C)n1`, the Potency entry in test [1], in test [2], in [3], in [4], in test [5] and in [12] was “inactive” throughout. In addition, the Potency result in [9], in test [13], in [11] and in [14] was “inactive” throughout. Also, in test [10], the Potency is 39.9 µM (active).
In the case of `CO[Si](CCCNCCNCCN)(OC)OC`, the Potency result in test [1], in test [2], in test [3], in test [4], in test [5] and in test [12] was “inactive” each time. The Potency result in [9], in [13], in test [10], in test [11] and in [14] was “inactive” throughout.
For the compound `CC[N+](CC)(CC)Cc1ccccc1`, the Potency entry in [1], in test [2], in test [3], in test [4], in test [5] and in test [9] was “inactive” throughout. In addition, the Potency entry in test [13], in [10], in test [11] and in [14] was “inactive” throughout. Besides, in test [12], the Potency is 35.6 µM (active).
Turning to `c1ccc2c(c1)CCC2`, the Potency entry in test [1], in test [2], in test [3], in [4], in [5] and in test [12] was “inactive” each time. In addition, the Potency result in test [9], in test [13], in [10], in test [11] and in [14] was “inactive” throughout.
Take `C=CC(C)(CCC=C(C)C)OC(=O)/C=C/c1ccccc1` (configuration not stated): the Potency entry in test [1], in test [2], in [3], in [4], in test [12] and in [11] was “inactive” in each case. In addition, the Potency in [5] is 61.1 µM (active); in test [9], 6.33 µM (active); in test [13] it was 6.33 µM (active); in test [10], 31.7 µM (active).
As for `Clc1ccccc1CN1CCc2sccc2C1`, the Potency result in [1], in test [2], in [3] and in test [4] was “inactive” throughout.
As for `CC(C)=CCCC(C)O` (configuration not stated), the Potency result in [1], in [2], in test [3], in [4], in [5] and in test [12] was “inactive” throughout. In addition, the Potency entry in test [9], in test [13], in [10], in [11] and in test [14] was “inactive” in each case.
For the compound `CCN(CC)c1ccc(N)cc1`, the Potency entry in [1], in test [3] and in test [5] was “inactive” throughout. Besides, the Potency in test [2] is 22.3 µM (active); in test [4], 25 µM (active); in [12], 13 µM (active); in test [9], 9.18 µM (active); in test [13], 23.1 µM (active); in [10], 41 µM (active). Besides, the Potency in [11] is 25.2 µM (active); in test [14], 11.6 µM (active).
